PubChem BioAssay
Active and inactive are the calls of the source.

What was measured:
[1] = E. coli DRC41 culture turbidity changes, primary screen, E. coli filamentation inducer project, strain DRC41, OD650, 48 h (AID 1152);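 also: E. coli MC1000 strain DRC41 lacking acrAB efflux pump and sulA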; conditions: E. coli DRC41 (acrAB sulA), higher = more signal, called active from +8 up or from −8 down
[2] = small-molecule binders of probe aLefty1, primary screen, biochemical, small-molecule microarray, 635/667 nm fluorescence (AID 1153); conditions: higher = more signal;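 also: score merges spot fluorescence with signal-to-noise ratio from the scanned slide images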
[3] = PSAC antagonists in infected red cells, primary screen, cell-based, P. falciparum Indochina, OD700, 1 h (AID 1154); conditions: P. falciparum Indochina infected RBC osmotic lysis, higher = more signal, called active from +8 up or from −8 down
[4] = PSAC antagonists in infected red cells, primary screen, cell-based, P. falciparum Indochina, OD700, 2 h (AID 1155);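 also: lysis reports solute entry through the parasite surface anion channel PSAC; channel blockers reduce lysis of infected cells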; conditions: P. falciparum Indochina infected erythrocytes, osmotic lysis OD700; higher = more signal, called active from +8 up or from −8 down
[5] = osmotic lysis modulators in infected erythrocytes, primary screen, PSAC antagonist project, cell-based, P. falciparum Indochina, OD700, 3 h (AID 1156); conditions: higher = more signal, called active from +8 up or from −8 down
[6] = PSAC antagonists in infected red cells, primary screen, cell-based, P. falciparum Indochina, OD700, 18 h (AID 1157); conditions: P. falciparum Indochina infected erythrocytes, osmotic lysis OD700, 18 h; higher = more signal, called active from +8 up or from −8 down
[7] = modulators of S6 phosphorylation in cells, primary screen, cell-based, A549, cytoblot, luminescence, serum-stimulated (AID 1158); conditions: A549 phospho-S6 cytoblot, 5 h, higher = more signal;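 also: serum-stimulated A549 lung adenocarcinoma cells; signal is phosphorylated S6 detected by cytoblot immunostaining with HRP secondary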
[8] = target: NADPH oxidase 2 (Homo sapiens) (UniProt P04839); experiment: NOX2-dependent H2O2 signal modulators, primary screen, NOX inhibitor project, cell-based, HEK293-NOX2, PMA-stimulated, Amplex Red fluorescence (AID 1159); conditions: 45 min, higher = more signal, called active from +8 up or from −8 down; also: test concentration not given here
[9] = target: NADPH oxidase 4 (Homo sapiens) (UniProt Q9NPH5); experiment: NOX4-dependent H2O2 signal modulators, primary screen, NOX inhibitor project, cell-based, HEK293-NOX4, tetracycline-induced, Amplex Red fluorescence (AID 1160); conditions: 45 min, higher = more signal, called active from +8 up or from −8 down
[10] = target: NADPH oxidase 5 (Homo sapiens) (UniProt Q96PH1); experiment: NOX5-dependent H2O2 signal modulators, primary screen, NOX inhibitor project, cell-based, HEK293-NOX5, Amplex Red fluorescence (AID 1161); conditions: HEK293-NOX5, ionomycin, 45 min, higher = more signal
NADPH oxidase 5 (Homo sapiens), sequence (Q96PH1 whole entry, looked up): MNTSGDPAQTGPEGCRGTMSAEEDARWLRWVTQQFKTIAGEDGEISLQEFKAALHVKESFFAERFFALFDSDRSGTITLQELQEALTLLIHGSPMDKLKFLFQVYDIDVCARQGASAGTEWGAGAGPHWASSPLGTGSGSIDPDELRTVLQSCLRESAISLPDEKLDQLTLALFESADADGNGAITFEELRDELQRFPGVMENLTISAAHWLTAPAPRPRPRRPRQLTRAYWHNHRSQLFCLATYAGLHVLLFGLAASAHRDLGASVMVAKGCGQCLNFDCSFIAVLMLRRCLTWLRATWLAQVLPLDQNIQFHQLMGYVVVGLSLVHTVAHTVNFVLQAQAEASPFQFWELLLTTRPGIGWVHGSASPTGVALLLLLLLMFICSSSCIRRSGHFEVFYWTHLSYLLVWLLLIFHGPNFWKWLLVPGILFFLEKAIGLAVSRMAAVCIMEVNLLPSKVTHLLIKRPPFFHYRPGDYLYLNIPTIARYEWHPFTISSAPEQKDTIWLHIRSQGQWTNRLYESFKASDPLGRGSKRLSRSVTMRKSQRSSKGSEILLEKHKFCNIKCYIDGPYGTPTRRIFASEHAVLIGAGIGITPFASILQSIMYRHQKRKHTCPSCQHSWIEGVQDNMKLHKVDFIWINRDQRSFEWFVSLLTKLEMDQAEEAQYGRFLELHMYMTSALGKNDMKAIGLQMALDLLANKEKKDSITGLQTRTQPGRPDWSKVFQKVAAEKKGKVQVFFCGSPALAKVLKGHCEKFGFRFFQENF

NADPH oxidase 2 (Homo sapiens), sequence (P04839 whole entry, looked up): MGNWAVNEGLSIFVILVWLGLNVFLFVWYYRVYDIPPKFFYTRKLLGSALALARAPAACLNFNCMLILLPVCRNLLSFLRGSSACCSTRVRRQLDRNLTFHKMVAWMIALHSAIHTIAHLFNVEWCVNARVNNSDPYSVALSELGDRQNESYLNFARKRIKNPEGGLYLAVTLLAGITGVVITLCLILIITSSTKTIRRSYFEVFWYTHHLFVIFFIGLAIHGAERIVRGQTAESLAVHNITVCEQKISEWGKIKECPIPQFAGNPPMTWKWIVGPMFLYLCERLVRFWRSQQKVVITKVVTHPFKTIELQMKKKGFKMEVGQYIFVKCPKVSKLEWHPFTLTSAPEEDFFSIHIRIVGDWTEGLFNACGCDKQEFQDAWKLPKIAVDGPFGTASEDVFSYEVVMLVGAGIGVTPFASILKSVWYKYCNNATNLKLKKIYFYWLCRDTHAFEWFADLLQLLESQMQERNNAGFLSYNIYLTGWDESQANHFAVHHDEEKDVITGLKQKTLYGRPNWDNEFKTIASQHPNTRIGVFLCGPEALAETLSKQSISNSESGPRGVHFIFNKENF
NADPH oxidase 4 (Homo sapiens), sequence (Q9NPH5 whole entry, looked up): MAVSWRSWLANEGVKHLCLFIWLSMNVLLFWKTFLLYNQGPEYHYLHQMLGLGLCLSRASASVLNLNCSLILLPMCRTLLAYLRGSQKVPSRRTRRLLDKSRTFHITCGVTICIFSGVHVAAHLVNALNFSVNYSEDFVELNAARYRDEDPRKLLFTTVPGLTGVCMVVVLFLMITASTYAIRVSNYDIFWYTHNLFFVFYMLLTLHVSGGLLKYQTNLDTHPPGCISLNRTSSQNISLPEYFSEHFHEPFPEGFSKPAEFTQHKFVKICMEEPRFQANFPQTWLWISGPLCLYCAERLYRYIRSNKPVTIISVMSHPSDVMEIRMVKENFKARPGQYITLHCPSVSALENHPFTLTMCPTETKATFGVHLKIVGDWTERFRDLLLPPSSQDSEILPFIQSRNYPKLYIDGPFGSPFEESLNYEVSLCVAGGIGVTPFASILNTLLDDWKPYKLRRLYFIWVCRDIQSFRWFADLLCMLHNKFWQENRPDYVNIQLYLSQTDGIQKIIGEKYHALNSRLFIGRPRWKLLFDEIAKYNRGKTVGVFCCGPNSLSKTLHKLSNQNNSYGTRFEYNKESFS

Row | Compound | z-score [1] | composite z-score [2] | z-score [3] | z-score [4] | z-score [5] | z-score [6] | z-score [7] | z-score [8] | z-score [9] | z-score [10]
1 | CCC(CC)C(O)C1C=CC2C(=O)N(c3ccccc3)C(=O)C2N1Nc1ccc(C#N)cc1 (stereo not given) | -0.35 (inactive) | 0.675 | 15.4 (active) | 2.91 (inactive) | 3.47 (inactive) | 1.51 (inactive) | -1.11 | -1.49 (inactive) | -3.45 (inactive) | -3.2
2 | C=CCNC(=O)[C@@H]1[C@H]2C(=O)O[C@H](c3ccccc3)[C@H](c3ccccc3)N2[C@H](c2ccc(O)cc2)[C@@]12C(=O)N(C(=O)OCCOC)c1ccccc12 | 0.808 (inactive) | 0.149 | 1.35 (inactive) | -0.27 (inactive) | 0.123 (inactive) | -1.08 (inactive) | 1.64 | 0.818 (inactive) | -0.913 (inactive) | -2.08
3 | C[C@H]1NC(=O)[C@H](Cc2ccccc2)NC(=O)[C@@]23C(=O)N[C@@H](Cc4ccccc4)C2[C@H](C)[C@@]2(C)O[C@H]2C3/C=C/C/C=C\CNC1=O (stereo not given in full) | 0.806 (inactive) | -0.193 | 2.27 (inactive) | 0.142 (inactive) | -0.112 (inactive) | 0.501 (inactive) | 0.423 | -0.287 (inactive) | -1.42 (inactive) | -0.197
4 | O=C(CS)NCCCCCCNC(=O)[C@H]1C[C@H]2C(=O)NCC(=O)N2[C@H]1c1ccc(O)cc1 | -0.618 (inactive) | -0.0969 | 2.33 (inactive) | 0.141 (inactive) | -2.02 (inactive) | 0.23 (inactive) | -0.598 | 1.45 (inactive) | 0.407 (inactive) | -0.391
5 | COC(=O)C(CC#Cc1ccc2c(c1)[C@]1(C(=O)N2)[C@H](c2ccc(OCCO)cc2)N2[C@H](c3ccccc3)[C@H](c3ccccc3)OC(=O)[C@H]2[C@@H]1C(=O)NC[C@H](O)c1ccccc1)C(=O)OC | 1.57 (inactive) | 0.0903 | 2.5 (inactive) | 1.14 (inactive) | 0.829 (inactive) | 0.664 (inactive) | 0.219 | 2.1 (inactive) | 1.2 (inactive) | 0.489
6 | C=CCC(OC(C)=O)[C@@H]1[C@@H](N(Cc2ccc(-c3ccccc3)cc2)C(=O)Cc2ccc(OC)cc2)c2cc(OCCCO)ccc2N1C(=O)c1ccc2ccccc2n1 (stereo not given in full) | 0.165 (inactive) | 0.167 | 2.27 (inactive) | 0.925 (inactive) | -0.165 (inactive) | 1.02 (inactive) | 0.751 | -2.73 (inactive) | 1.41 (inactive) | 2.5
7 | COC(=O)[C@@]1(Cc2ccc(F)cc2)[C@H]2c3cc(C(=O)N(C)C)n(CCc4ccccn4)c3C[C@H]2CN1C(=O)c1ccccc1 | -0.815 (inactive) | 1.01 | 1.81 (inactive) | -0.0235 (inactive) | 0.892 (inactive) | -1.66 (inactive) | 0.402 | 0.831 (inactive) | 1.03 (inactive) | 0.234
8 | CC(=O)NCCCC[C@@H]1NC(=O)[C@@H]2C[C@H](C(=O)NCCCCCCNC(=O)CS)[C@H](c3ccc(O)cc3)N2C1=O | -0.644 (inactive) | 0.0494 | 3.73 (inactive) | 0.2 (inactive) | -1.8 (inactive) | 0.0805 (inactive) | -0.0593 | 0.897 (inactive) | -0.173 (inactive) | -0.697
9 | CCOC(=O)C[C@H]1[C@H](OC(=O)Cc2ccc3c(c2)OCO3)[C@@H](NC(=O)c2ccc(-c3ccccc3)cc2)c2cc(OCCCO)ccc2N1C(=O)c1ccccc1 | 2.36 (inactive) | -0.122 | 8.3 (active) | 1.63 (inactive) | -0.825 (inactive) | 0.505 (inactive) | -0.0321 | -0.588 (inactive) | 0.674 (inactive) | 1.8
10 | O=c1cccc(C=Cc2ccccc2)o1 | 0.465 (inactive) | -0.29 | 2.92 (inactive) | 0.88 (inactive) | 0.488 (inactive) | 0.931 (inactive) | -0.39 | 0.165 (inactive) | -0.562 (inactive) | -0.0341
11 | C=CC(COC(C)=O)NS(=O)(=O)c1ccc(Br)cc1 (stereo not given) | -1.32 (inactive) | 0.157 | 0.132 (inactive) | -0.168 (inactive) | -0.73 (inactive) | -0.064 (inactive) | 0.495 | -0.334 (inactive) | -0.0279 (inactive) | -0.377
12 | Cc1ccc(S[C@]2(C(=O)NCc3ccccc3)CC(=O)N(Cc3ccccc3)[C@@H]2c2ccc(CO)cc2)cc1 | -1.24 (inactive) | -0.188 | 1.27 (inactive) | 0.115 (inactive) | -0.376 (inactive) | -0.234 (inactive) | 0.0768 | -1.51 (inactive) | 0.494 (inactive) | -0.189
13 | COCCOC(=O)N1C(=O)[C@@]2(c3cc(C#CCNC(N)=O)ccc31)[C@H](c1ccc(OCCO)cc1)N1[C@H](c3ccccc3)[C@H](c3ccccc3)OC(=O)[C@H]1[C@@H]2C(=O)N1CCc2cc(OC)c(OC)cc2C1 | 0.506 (inactive) | 0.308 | 3.71 (inactive) | 1.89 (inactive) | 0.523 (inactive) | 1.15 (inactive) | 0.307 | 1.89 (inactive) | 1.09 (inactive) | 0.284
14 | CCN(CC)c1ccc(N2CC=CC34O[C@@H]5/C=C\CCCOC(=O)C5[C@H]3C(=O)N(C(CO)C(C)C)[C@@H]4C2=O)cc1 (stereo not given in full) | -0.522 (inactive) | -0.137 | 1.38 (inactive) | 0.486 (inactive) | 0.883 (inactive) | 0.648 (inactive) | -0.713 | 0.0116 (inactive) | 0.337 (inactive) | 0.492
15 | O=C1O[C@@H](c2ccccc2)[C@@H](c2ccccc2)N2[C@@H](c3ccc(O)cc3)[C@]3(C(=O)Nc4ccc(C#CC5(O)CCCCCC5)cc43)[C@@H](C(=O)N3CCCCCCC3)[C@H]12 | 0.489 (inactive) | 2.77 | 1.32 (inactive) | 0.836 (inactive) | 1.17 (inactive) | 0.564 (inactive) | 0.181 | 1.1 (inactive) | 1.09 (inactive) | 0.682
16 | CC(C)C(O)C1C=CC2C(=O)N(c3ccccc3)C(=O)C2N1Nc1ccc(C#N)cc1 (stereo not given) | -0.411 (inactive) | 0.797 | 12 (active) | 1.1 (inactive) | 2.03 (inactive) | 0.875 (inactive) | -1.09 | -1.81 (inactive) | -4.46 (inactive) | -2.83
17 | COC(=O)[C@@]1(Cc2ccc(OC)cc2)[C@H]2c3cc(C(=O)N4CCCC4)n(Cc4ccccn4)c3C[C@H]2CN1C(=O)c1ccccc1 | -0.824 (inactive) | 0.595 | 3.64 (inactive) | 0.537 (inactive) | 1.1 (inactive) | 0.814 (inactive) | -0.569 | 0.29 (inactive) | -1 (inactive) | -3.2
18 | COc1cc(C(O)C2C=CC3C(=O)N(c4ccccc4)C(=O)C3N2Nc2ccc(C#N)cc2)cc(OC)c1OC (stereo not given) | -1.64 (inactive) | 0.233 | 24 (active) | 7.24 (inactive) | 0.86 (inactive) | 1.76 (inactive) | -1.15 | -2.04 (inactive) | -5.26 (inactive) | -5.34
19 | O=C1O[C@@H](c2ccccc2)[C@@H](c2ccccc2)N2[C@@H](c3ccccc3OCCO)[C@]3(C(=O)Nc4ccc(C#CC5(O)CCCCCC5)cc43)[C@@H](C(=O)Nc3nc4ccccc4s3)[C@H]12 | -0.478 (inactive) | -0.12 | 3.1 (inactive) | 3.75 (inactive) | 1.96 (inactive) | 1.56 (inactive) | 0.361 | 1.42 (inactive) | 0.501 (inactive) | 1.28
20 | COc1ccc(C#Cc2ccc3c(c2)[C@]2(C(=O)N3)[C@H](C(=O)NC[C@H](O)c3ccccc3)[C@H]3C(=O)O[C@H](c4ccccc4)[C@H](c4ccccc4)N3[C@@H]2c2ccc(OCCO)cc2)cc1 | -0.877 (inactive) | 0.0711 | 2.93 (inactive) | 1.97 (inactive) | -0.0845 (inactive) | 1.52 (inactive) | -0.321 | 1.4 (inactive) | -1.22 (inactive) | 0.636
21 | CCCC[C@@H]1C[C@H]1[C@@H](NC(=O)c1ccc(-c2ccccc2)cc1)c1ccc(-c2ccccc2)cc1 | -2.4 (inactive) | 0.0341 | 2.15 (inactive) | 0.275 (inactive) | 1.68 (inactive) | 0.446 (inactive) | -0.456 | -1.32 (inactive) | -2 (inactive) | -0.619
22 | COCCOC(=O)N1C(=O)[C@@]2(c3ccccc31)[C@H](C(=O)NC[C@H](O)c1ccccc1)[C@H]1C(=O)O[C@H](c3ccccc3)[C@H](c3ccccc3)N1[C@@H]2c1ccc(OCCO)cc1 | 1.32 (inactive) | -0.496 | 3.97 (inactive) | 1.89 (inactive) | 0.968 (inactive) | 0.999 (inactive) | 0.29 | 0.463 (inactive) | 1.13 (inactive) | -0.739
23 | C=C(CCCC)C(=O)CC[C@H](OC(=O)c1cccnc1)c1cccc(OCCO)c1 | -0.03 (inactive) | -0.147 | 20.7 (active) | 4.33 (inactive) | 1.83 (inactive) | 1.19 (inactive) | 0.0701 | -0.372 (inactive) | -0.417 (inactive) | -2.11
24 | O=C1O[C@H](c2ccccc2)[C@H](c2ccccc2)N2[C@H]1[C@@H](C(=O)O)[C@]1(C(=O)Nc3ccc(C#CC4(O)CCCCCC4)cc31)[C@H]2c1ccc(OCCO)cc1 | -1.21 (inactive) | -0.031 | 1.14 (inactive) | -0.795 (inactive) | -9.96 (active) | -0.71 (inactive) | -0.424 | 2.71 (inactive) | -0.335 (inactive) | 1.25
25 | Cc1ccccc1C(O)C1C=CC2C(=O)N(C)C(=O)C2N1Nc1ccccc1 (stereo not given) | -1.71 (inactive) | 0.274 | 1.15 (inactive) | 0.737 (inactive) | -0.0787 (inactive) | 1.1 (inactive) | -0.711 | -1.39 (inactive) | -4.19 (inactive) | -2.72
